Activity calls are given as the source filed them.

One assay concerns the target Albumin (Bos taurus) (UniProt P02769). Nature of the assay: bovine serum albumin binders on microarray, profiling panel, artefact control for SMM control protein annotation, biochemical, small-molecule microarray, Alexa647 label, 635/667 nm fluorescence (AID 1118).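 Note: score merges 667 nm emission intensity and signal-to-noise per printed compound spot.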 The settings on record: BSA-A647 binding, fluorescence 635 nm, higher = more signal.
Assay [1] can be described thus: small-molecule microarray binders of probe aXIP, primary screen, biochemical, NeuroSMM set, 635/667 nm fluorescence (AID 1119).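 Note: probe is the protein aXip251-270 applied at 1 µg/mL to compound-printed slides; binding of probe to printed compounds measured as 667 nm fluorescence plus signal to noise.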 The settings on record: higher = more signal, called active from +8 up or from −8 down.
A short description of assay [2]: small-molecule binders of probe aNOTCH3, primary screen, biochemical, small-molecule microarray, 635/667 nm fluorescence (AID 1120).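 Note: probe is a biotin-tagged antibody raised against NOTCH3 rather than NOTCH3 protein; score merges spot fluorescence near 667 nm with spot signal to noise.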 As to conditions: higher = more signal.
A short description of assay [3]: small-molecule binders of probe aNOTCH2, primary screen, biochemical, small-molecule microarray, 635/667 nm fluorescence (AID 1121).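 Note: score merges feature fluorescence read at 667 nm with its signal to noise.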 As to conditions: higher = more signal.
The target in assay [4] is Carbonic anhydrase 2 (Homo sapiens) (UniProt P00918). In words: CAII small-molecule binders, profiling panel, biochemical, small-molecule microarray, Alexa647-labelled CAII (AID 1122). The settings on record: CAII-A647 binding fluorescence, higher = more signal.
Assay [5] can be described thus: COS7 lysate on small-molecule microarray, probe aHis, 635 nm (AID 1123).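 Note: z-score combines 667nm fluorescence intensity with signal-to-noise per printed compound spot.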 The settings on record: COS7 cell lysate, fluorescence, higher = more signal.
Assay [6] is described as follows: compound binding in COS7 lysate, probe aLAP1, primary screen, cell lysate, small-molecule microarray (AID 1124).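 Note: lysate comes from COS7 cells expressing LAP1 and is applied at 0.3 µg/mL; score merges spot fluorescence near 667 nm with signal-to-noise over triplicate slides.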 As to conditions: probe aLAP1, fluorescence, higher = more signal.
A further assay relates to Sam68 (KHDRBS1). In words: Sam68 small-molecule binders, primary screen, biochemical, small-molecule microarray, 635 nm fluorescence (AID 1125).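 Note: score merges 667 nm channel intensity with signal to noise over triplicate slides.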 As to conditions: small-molecule microarray binding, higher = more signal.
For assay [7], the system named is Chordin-like protein 2 (CHRDL2). Nature of the assay: CHRDL2 small-molecule binders, primary screen, biochemical, small-molecule microarray, 635 nm fluorescence (AID 1126).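 Note: printed compound slides probed with Chrdl2 protein at 4 µg/mL for 1 h at 4 C; score merges 667 nm emission intensity with signal to noise over three replicate slides.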 As to conditions: small-molecule microarray binding, fluorescence 635 nm; higher = more signal.
Assay [8] deals with Concanavalin-A (Canavalia ensiformis) (UniProt P02866). In words: ConA small-molecule binders, primary screen, artefact control for SMM control protein annotation, biochemical, small-molecule microarray, Alexa647 label, 635 nm (AID 1127).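 Note: z combines 667 nm emission intensity with signal-to-noise across three replicate slides.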 As to conditions: ConA-A647 binding fluorescence, higher = more signal.
Assay [9] is described as follows: anti-His antibody binders, primary screen, artefact control for SMM control protein annotation, biochemical, small-molecule microarray, 635 nm fluorescence (AID 1128).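 Note: score merges feature fluorescence with signal-to-noise for each printed compound spot.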 As to conditions: anti-His Alexa647 antibody binding, higher = more signal.
Assay [10] has as its system Human papillomavirus type 1a E7 protein (residues 1-88). Nature of the assay: HPV1a E7 small-molecule binders, primary screen, biochemical, small-molecule microarray, residues 1-88, 635 nm (AID 1129). As to conditions: small-molecule microarray binding, fluorescence 635 nm; higher = more signal.
Assay [11] deals with Focal adhesion kinase 1 (Homo sapiens) (UniProt Q05397). Nature of the assay: small-molecule microarray binders of FAK, primary screen, biochemical, 635/667 nm fluorescence, BSA, DTT (AID 1130).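 Note: composite of spot emission at 667 nm and signal to noise over triplicate slides.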 As to conditions: PTK2 binding, 635 nm fluorescence, higher = more signal.
Assay [12] deals with Fibrinogen (Alexa647-labelled). Nature of the assay: fibrinogen binders on compound microarrays, profiling panel, artefact control for SMM control-protein annotation, biochemical, small-molecule microarray, 635/667 nm fluorescence (AID 1131).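 Note: z-score merges 667 nm fluorescence with per-spot signal-to-noise over triplicate slides.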 As to conditions: fibrinogen-A647 binding fluorescence, higher = more signal.
In assay [13] the target is Follistatin (Homo sapiens) (UniProt P19883). Nature of the assay: follistatin binders on small-molecule microarrays, primary screen, biochemical, small-molecule microarray, 635/667 nm fluorescence (AID 1132). The settings on record: FST binding, 635 nm fluorescence, higher = more signal.
Assay [14] concerns the target Fibroblast growth factor 2 (Homo sapiens) (UniProt P09038). In words: FGF2 binders on small-molecule microarrays, primary screen, biochemical, small-molecule microarray, 635/667 nm fluorescence (AID 1133). As to conditions: small-molecule microarray binding, FGF2, fluorescence 635/667; higher = more signal.
Assay [15] is described as follows: mitochondrial membrane potential change in A549 cells, profiling panel, cell-based, JC-1 fluorescence, basal, 24 h, 100 nL (AID 1138).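 Note: A549 lung adenocarcinoma cells under basal conditions with no added stimulus; test concentration not given here.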 As to conditions: higher = more signal.
The test system of the next assay is Lefty1. In words: Lefty1 binders on small-molecule microarrays, primary screen, biochemical, small-molecule microarray, 635/667 nm fluorescence (AID 1139). As to conditions: small-molecule microarray binding, fluorescence 635/667; higher = more signal.
Assay [16] has as its system wheat germ agglutinin (Triticum aestivum), Alexa647-labelled. Nature of the assay: wheat germ agglutinin binders on compound microarrays, profiling panel, artefact control for SMM control-protein annotation, biochemical, small-molecule microarray, 635/667 nm fluorescence (AID 1140).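 Note: score merges 667 nm feature emission with signal to noise over triplicate slides.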 As to conditions: WGA-A647 binding, 635 nm fluorescence, higher = more signal.
Assay [17] concerns the target Luciferin 4-monooxygenase (Photinus pyralis) (UniProt P08659). In words: firefly luciferase enzyme inhibitors, primary screen, biochemical, luminescence, purified enzyme, 2006 set (AID 1141).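 Note: cell-free assay with purified firefly luciferase at 100 ng per well in PBS; test concentration not given here.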 As to conditions: SteadyGlo luminescence, 30 min, higher = more signal, called active from +8 up or from −8 down.

Chain of Luciferin 4-monooxygenase (Photinus pyralis) (P08659 whole entry, looked up): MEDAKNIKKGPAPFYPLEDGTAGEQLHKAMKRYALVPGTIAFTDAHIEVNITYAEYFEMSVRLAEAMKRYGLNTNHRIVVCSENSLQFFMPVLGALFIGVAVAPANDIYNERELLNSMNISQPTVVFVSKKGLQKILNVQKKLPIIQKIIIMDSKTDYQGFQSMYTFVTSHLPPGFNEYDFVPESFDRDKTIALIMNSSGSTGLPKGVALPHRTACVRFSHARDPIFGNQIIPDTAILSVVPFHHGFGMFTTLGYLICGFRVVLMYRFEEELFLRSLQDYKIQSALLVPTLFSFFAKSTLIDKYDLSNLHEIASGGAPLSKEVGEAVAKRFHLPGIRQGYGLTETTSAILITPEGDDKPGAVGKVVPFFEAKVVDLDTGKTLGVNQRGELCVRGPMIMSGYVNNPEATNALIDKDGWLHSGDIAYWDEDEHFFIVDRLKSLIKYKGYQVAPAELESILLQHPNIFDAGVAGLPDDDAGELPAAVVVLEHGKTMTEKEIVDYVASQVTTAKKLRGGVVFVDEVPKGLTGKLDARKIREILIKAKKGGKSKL
Chain of Concanavalin-A (Canavalia ensiformis) (P02866 whole entry, looked up): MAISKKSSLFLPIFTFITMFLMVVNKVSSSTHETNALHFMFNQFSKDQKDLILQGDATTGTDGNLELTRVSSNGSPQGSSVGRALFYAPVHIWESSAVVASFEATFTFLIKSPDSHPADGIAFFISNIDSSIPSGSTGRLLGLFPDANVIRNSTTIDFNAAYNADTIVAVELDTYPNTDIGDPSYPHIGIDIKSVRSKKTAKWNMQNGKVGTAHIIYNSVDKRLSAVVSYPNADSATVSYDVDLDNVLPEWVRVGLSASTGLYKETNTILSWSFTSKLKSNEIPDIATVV
Chain of Albumin (Bos taurus) (P02769 whole entry, looked up): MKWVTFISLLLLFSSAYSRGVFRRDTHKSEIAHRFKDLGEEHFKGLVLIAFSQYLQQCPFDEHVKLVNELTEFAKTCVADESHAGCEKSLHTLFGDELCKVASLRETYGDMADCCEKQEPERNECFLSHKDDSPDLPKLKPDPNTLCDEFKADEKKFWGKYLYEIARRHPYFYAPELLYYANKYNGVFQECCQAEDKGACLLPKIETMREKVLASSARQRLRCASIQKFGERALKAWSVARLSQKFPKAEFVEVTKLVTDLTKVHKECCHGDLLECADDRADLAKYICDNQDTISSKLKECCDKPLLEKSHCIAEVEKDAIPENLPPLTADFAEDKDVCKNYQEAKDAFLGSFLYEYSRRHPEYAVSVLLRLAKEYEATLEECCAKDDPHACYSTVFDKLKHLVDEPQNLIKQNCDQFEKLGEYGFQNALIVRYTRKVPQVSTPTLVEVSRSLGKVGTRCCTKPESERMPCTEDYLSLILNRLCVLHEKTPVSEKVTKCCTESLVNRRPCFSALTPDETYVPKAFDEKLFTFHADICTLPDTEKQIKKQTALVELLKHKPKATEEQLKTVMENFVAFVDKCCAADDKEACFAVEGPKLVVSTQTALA
Chain of Fibroblast growth factor 2 (Homo sapiens) (P09038 whole entry, looked up): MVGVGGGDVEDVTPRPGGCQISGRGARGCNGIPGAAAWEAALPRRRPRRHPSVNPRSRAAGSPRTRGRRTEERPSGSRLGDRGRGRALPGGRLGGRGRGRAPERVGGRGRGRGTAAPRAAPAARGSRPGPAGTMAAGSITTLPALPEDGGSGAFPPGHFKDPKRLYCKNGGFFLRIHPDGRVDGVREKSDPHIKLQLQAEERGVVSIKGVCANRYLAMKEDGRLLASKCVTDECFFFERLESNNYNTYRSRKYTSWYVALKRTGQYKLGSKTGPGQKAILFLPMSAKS
Chain of Follistatin (Homo sapiens) (P19883 whole entry, looked up): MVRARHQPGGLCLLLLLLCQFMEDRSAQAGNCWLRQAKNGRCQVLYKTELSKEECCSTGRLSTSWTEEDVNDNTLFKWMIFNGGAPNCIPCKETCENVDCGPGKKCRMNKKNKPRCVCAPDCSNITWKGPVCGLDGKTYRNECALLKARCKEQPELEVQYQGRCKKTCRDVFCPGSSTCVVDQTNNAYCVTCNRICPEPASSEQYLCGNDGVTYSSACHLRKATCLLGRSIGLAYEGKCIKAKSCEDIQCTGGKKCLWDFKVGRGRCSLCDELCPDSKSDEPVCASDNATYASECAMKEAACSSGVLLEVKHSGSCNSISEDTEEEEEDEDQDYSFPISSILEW
Chain of Focal adhesion kinase 1 (Homo sapiens) (Q05397 whole entry, looked up): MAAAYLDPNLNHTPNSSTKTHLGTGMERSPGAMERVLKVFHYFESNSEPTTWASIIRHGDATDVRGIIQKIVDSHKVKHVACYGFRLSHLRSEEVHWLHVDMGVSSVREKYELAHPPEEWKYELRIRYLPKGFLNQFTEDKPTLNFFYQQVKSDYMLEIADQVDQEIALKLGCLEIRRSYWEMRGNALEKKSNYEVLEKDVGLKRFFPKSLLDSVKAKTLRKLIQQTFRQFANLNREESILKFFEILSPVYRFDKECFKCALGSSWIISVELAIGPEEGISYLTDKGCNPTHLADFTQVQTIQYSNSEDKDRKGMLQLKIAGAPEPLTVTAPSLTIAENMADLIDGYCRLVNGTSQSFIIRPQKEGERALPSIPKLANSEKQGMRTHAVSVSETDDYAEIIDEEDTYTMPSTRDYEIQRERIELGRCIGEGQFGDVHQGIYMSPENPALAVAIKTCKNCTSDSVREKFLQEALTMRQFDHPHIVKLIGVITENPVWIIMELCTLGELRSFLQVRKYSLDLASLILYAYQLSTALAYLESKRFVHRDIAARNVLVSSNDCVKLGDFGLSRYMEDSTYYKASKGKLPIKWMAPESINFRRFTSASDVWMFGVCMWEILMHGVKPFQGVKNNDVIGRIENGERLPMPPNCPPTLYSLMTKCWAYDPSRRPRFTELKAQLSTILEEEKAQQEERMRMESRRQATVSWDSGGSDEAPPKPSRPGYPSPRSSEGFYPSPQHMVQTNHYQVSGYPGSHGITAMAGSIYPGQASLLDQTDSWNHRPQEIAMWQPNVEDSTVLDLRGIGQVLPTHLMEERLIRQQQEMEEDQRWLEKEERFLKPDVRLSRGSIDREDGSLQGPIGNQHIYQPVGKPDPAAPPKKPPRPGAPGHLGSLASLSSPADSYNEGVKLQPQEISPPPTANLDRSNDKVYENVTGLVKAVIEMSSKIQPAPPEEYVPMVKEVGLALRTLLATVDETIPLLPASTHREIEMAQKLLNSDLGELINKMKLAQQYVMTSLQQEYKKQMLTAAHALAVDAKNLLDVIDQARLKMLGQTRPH

On to `C=CCN1C(=O)[C@]2(O[C@H](CCn3cc([C@H](O)c4ccccc4)nn3)[C@@H]([Si](C)(C)c3ccc(OC)cc3)[C@@H]2C)c2ccccc21`, for which the composite z-score was -0.0698 with Albumin (Bos taurus); -0.253 in assay [2]; -0.156 in assay [3]; -0.238 in assay [4]; -0.011 in assay [5]; 0.0809 in assay [6]. Also, the composite z-score was -0.776 with Sam68 (KHDRBS1); -0.278 in assay [7]; -0.847 in [8]; -0.435 in assay [9]; -0.723 in assay [10]; -0.458 in assay [11]. Further, the composite z-score in assay [12] is -1.07; in assay [13] it was -0.696; in assay [14], -0.403; in the assay with Lefty1 it was -0.581; in [16], 0.417. For the same compound, the composite Z-score in assay [1] is 0.0503 (inactive). For the same compound, the z-score in assay [15] was -0.156; in [17], 0.184 (inactive).

For `COC(=O)[C@@]1(Cc2ccc(OC)cc2)[C@H]2c3cc(C(=O)N4CCCC4)n(Cc4ccc(C)c(F)c4F)c3C[C@H]2CN1C(=O)c1ccccc1`, the composite z-score in the assay with Albumin (Bos taurus) is 1.05; in assay [2] it was 0.538; in assay [3] it was 0.223; in assay [4] it was 0.744; in [5] it was 3.22; in assay [6] it was 0.345. In addition, the composite z-score is 1.3 with Sam68 (KHDRBS1); -0.596 in assay [7]; 1.15 in [8]; 1.39 in assay [9]; 1.27 in [10]; 1.32 in [11]. The composite z-score in [12] is 0.97; in assay [13], 0.884; in [14], -0.294; with Lefty1, -0.161; in assay [16] it was 1.32. Moreover, the composite Z-score in [1] is -0.572 (inactive). Also, the figures for the z-score in [15] and in assay [17] were 1.41 and 1.44 (inactive), respectively.

In the case of `CCCC=C(CCC)[C@@H](NC(=O)c1cccs1)c1ccc(C(F)(F)F)cc1`, the composite z-score with Albumin (Bos taurus) is 0.868; in assay [2], 0.224; in [3], -0.0027; in assay [4], 0.173; in assay [5] it was 0.0705; in assay [6], 0.156. In addition, the composite z-score was 1.23 with Sam68 (KHDRBS1); -0.595 in assay [7]; 0.79 in assay [8]; 0.51 in assay [9]; 1.23 in assay [10]; -0.201 in [11]. Also, the composite z-score in assay [12] was found to be 0.936; in assay [13] it was 0.572; in assay [14], 0.0183; in the assay on Lefty1, 0.735; in assay [16], 0.83. Further, the composite Z-score in [1] was 0.23 (inactive). In addition, the z-score in assay [15] is 0.627; in [17], -2.34 (inactive).

Consider `CC(=O)NCCCC[C@@H]1NC(=O)[C@@H]2C[C@H](C(=O)NCCCCCNC(=O)CS)[C@H](c3cccc(OCCO)c3)N2C1=O`, for which the composite z-score with Albumin (Bos taurus) was -0.0839; in assay [2], -0.205; in [3], -0.159; in assay [4], -0.0086; in assay [5], -0.0704; in [6], -0.0909. In addition, the composite z-score in the assay with Sam68 (KHDRBS1) is 0.254; in [7], 1.05; in assay [8], 0.241; in assay [9], 2; in [10], -0.516; in assay [11], -0.612. For the same compound, the composite z-score in assay [12] was -1.07; in [13], 1.32; in [14], 0.94; in the assay on Lefty1 it was 1.1; in [16], 0.0847. Also, the composite Z-score in assay [1] was 0.648 (inactive). Further, the z-score in assay [15] is -0.763; in assay [17], -0.125 (inactive).

On to `COC(=O)[C@@]1(Cc2ccc(F)cc2)[C@H]2c3cc(C(=O)N4CCCC4)n(Cc4ccc(S(C)(=O)=O)cc4)c3C[C@H]2CN1C(=O)c1ccccc1`, for which the composite z-score in the assay with Albumin (Bos taurus) was determined as 1.08; in [2], 0.827; in assay [3] it was 0.365; in [4] it was 0.718; in [5], 3.34; in assay [6], 1.21. Also, the composite z-score is 0.995 in the assay on Sam68 (KHDRBS1); -0.26 in assay [7]; 1.05 in assay [8]; 1.9 in [9]; 1.24 in assay [10]; 0.566 in assay [11]. In addition, the composite z-score is 0.773 in assay [12]; 0.751 in assay [13]; 0.264 in assay [14]; -0.0071 in the assay with Lefty1; 0.616 in assay [16]. Further, the composite Z-score in assay [1] was 1 (inactive). Also, the z-score in assay [15] is 0.427; in assay [17], 1.18 (inactive).
